# Positions count from the first letter of the chain named.
# Tests used:
# Test in all cases: yeast three-hybrid, YBZ-1, SC-Leu-His + 0.5 mM 3-AT, 4 days
# Details in all cases: tags: N-Gal4 AD-HA kept; label: inside an RPR1-promoter hybrid RNA with tandem MS2 sites; ssRNA
# PUM1 PUF domain R8-LYG = PUM1 PUF domain R8-LYG (Homo sapiens, UniProt Q14671 828-1176, N1122L;Q1126G)
# Outline: (§1)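 A centromeric plasmid in strain YBZ-1 co-expressed Pumilio-1 PUF domain libraries, randomized at the three base-contacting residues of each repeat, with matching RNA elements; the strain carries a LexA–MS2 coat fusion and a HIS3 reporter. After four days on SC-Leu (input) or SC-Leu-His + 0.5 mM 3-AT (selection), the repeat regions were PCR-amplified and Illumina-sequenced. The interaction score is the log change in variant frequency from input to selection, using log2 and a pseudocount of 1 where absent.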
# PUM1 PUF domain R8-RHI = PUM1 PUF domain R8-RHI (Homo sapiens, UniProt Q14671 828-1176, N1122R;Y1123H;Q1126I)
# Outline: as §1
# PUM1 PUF domain R4-DYG = PUM1 PUF domain R4-DYG (Homo sapiens, UniProt Q14671 828-1176, N971D;H972Y;Q975G)
# Outline: as §1
# PUM1 PUF domain R6-VYG = target: T1, PUM1 PUF domain R6-VYG (Homo sapiens, UniProt Q14671 828-1176, N1043V;Q1047G)
# T1 sequence: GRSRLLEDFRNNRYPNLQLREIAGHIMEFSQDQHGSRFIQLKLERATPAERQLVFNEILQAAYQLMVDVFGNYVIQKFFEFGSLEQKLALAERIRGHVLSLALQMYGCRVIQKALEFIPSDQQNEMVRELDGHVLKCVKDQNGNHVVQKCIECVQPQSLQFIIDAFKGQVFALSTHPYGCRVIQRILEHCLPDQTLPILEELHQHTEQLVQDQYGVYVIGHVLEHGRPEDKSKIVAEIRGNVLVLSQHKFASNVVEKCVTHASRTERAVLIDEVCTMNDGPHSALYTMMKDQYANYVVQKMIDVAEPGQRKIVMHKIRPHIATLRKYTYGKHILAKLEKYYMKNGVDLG
# Outline: as §1
# PUM1 PUF domain R7-RSG = PUM1 PUF domain R7-RSG (Homo sapiens, UniProt Q14671 828-1176, S1079R;N1080S;E1083G)
# Outline: as §1
# PUM1 PUF domain R7-RSN = PUM1 PUF domain R7-RSN (Homo sapiens, UniProt Q14671 828-1176, S1079R;N1080S;E1083N)
# Outline: as §1
# PUM1 PUF domain R5-GFY = PUM1 PUF domain R5-GFY (Homo sapiens, UniProt Q14671 828-1176, C1007G;R1008F;Q1011Y)
# Outline: as §1
# PUM1 PUF domain R5-FKR = PUM1 PUF domain R5-FKR (Homo sapiens, UniProt Q14671 828-1176, C1007F;R1008K;Q1011R)
# Outline: as §1
# PUM1 PUF domain R1-RIT = PUM1 PUF domain R1-RIT (Homo sapiens, UniProt Q14671 828-1176, S863R;R864I;Q867T)
# Outline: as §1
# PUM1 PUF domain R1-TMR = PUM1 PUF domain R1-TMR (Homo sapiens, UniProt Q14671 828-1176, S863T;R864M;Q867R)
# Outline: as §1
# PUM1 PUF domain R1-GCR = PUM1 PUF domain R1-GCR (Homo sapiens, UniProt Q14671 828-1176, S863G;R864C;Q867R)
# Outline: as §1
# PUM1 PUF domain R6-TFR = target: T2, PUM1 PUF domain R6-TFR (Homo sapiens, UniProt Q14671 828-1176, N1043T;Y1044F;Q1047R)
# T2 sequence: T1 sequence with V216T, Y217F, G220R
# Outline: as §1
sequence,measurement,setting,value
GGCUAGAACUAGUGGAUCCCCCGGCGCCCGGCGGCUCGAGCCCGGGUAAGCGUAAAUAGUCUGCAUGCCGCCGGGCGCCAUGCCUGCAGGUCGACUCUAGAAAACAUG,binding signal,PUM1 PUF domain R8-LYG,2.57 log2 enrichment (interaction score)
same,binding signal,PUM1 PUF domain R8-RHI,5.37 log2 enrichment (interaction score)
GGCUAGAACUAGUGGAUCCCCCGGCGCCCGGCGGCUCGAGCCCGGGUAAGUGUACAUAGUCUGCAUGCCGCCGGGCGCCAUGCCUGCAGGUCGACUCUAGAAAACAUG,binding signal,PUM1 PUF domain R4-DYG,5.37 log2 enrichment (interaction score)
GGCUAGAACUAGUGGAUCCCCCGGCGCCCGGCGGCUCGAGCCCGGGUAAGUGAAAAUAGUCUGCAUGCCGCCGGGCGCCAUGCCUGCAGGUCGACUCUAGAAAACAUG,binding signal,PUM1 PUF domain R6-VYG,5.61 log2 enrichment (interaction score)
GGCUAGAACUAGUGGAUCCCCCGGCGCCCGGCGGCUCGAGCCCGGGUAAGUUUAAAUAGUCUGCAUGCCGCCGGGCGCCAUGCCUGCAGGUCGACUCUAGAAAACAUG,binding signal,PUM1 PUF domain R7-RSG,2.86 log2 enrichment (interaction score)
same,binding signal,PUM1 PUF domain R7-RSN,3.1 log2 enrichment (interaction score)
GGCUAGAACUAGUGGAUCCCCCGGCGCCCGGCGGCUCGAGCCCGGGUAAGUGUUAAUAGUCUGCAUGCCGCCGGGCGCCAUGCCUGCAGGUCGACUCUAGAAAACAUG,binding signal,PUM1 PUF domain R5-GFY,2.65 log2 enrichment (interaction score)
same,binding signal,PUM1 PUF domain R5-FKR,2.17 log2 enrichment (interaction score)
GGCUAGAACUAGUGGAUCCCCCGGCGCCCGGCGGCUCGAGCCCGGGUAAGUGUAAAUCGUCUGCAUGCCGCCGGGCGCCAUGCCUGCAGGUCGACUCUAGAAAACAUG,binding signal,PUM1 PUF domain R1-RIT,5.29 log2 enrichment (interaction score)
same,binding signal,PUM1 PUF domain R1-TMR,2.55 log2 enrichment (interaction score)
same,binding signal,PUM1 PUF domain R1-GCR,2.53 log2 enrichment (interaction score)
GGCUAGAACUAGUGGAUCCCCCGGCGCCCGGCGGCUCGAGCCCGGGUAAGUGUAAAUUGUCUGCAUGCCGCCGGGCGCCAUGCCUGCAGGUCGACUCUAGAAAACAUG,binding signal,PUM1 PUF domain R1-GCR,1.58 log2 enrichment (interaction score)
GGCUAGAACUAGUGGAUCCCCCGGCGCCCGGCGGCUCGAGCCCGGGUAAGUGCAAAUAGUCUGCAUGCCGCCGGGCGCCAUGCCUGCAGGUCGACUCUAGAAAACAUG,binding signal,PUM1 PUF domain R6-TFR,5.38 log2 enrichment (interaction score)
